Laboratory results: PubChem BioAssay (Tox21)
Results filed as inconclusive are left out. A call without a number means that no potency is given here. Active and inactive are the calls of the source. The call rests on the fitted dose curve; in most records, active means well fitted cell-killing curve with a large enough effect in the repeat runs; inconclusive means weak or mixed curves, or effect the other way; inactive means flat fitted curve, though single readings scatter.

Assay: qHTS RealTime-Glo MT Cell Viability Assay in HEK293 cells - 16 hour (AID 1224872); further: top concentration of the series differs between compounds; nearly all actives have a fitted effect of over 50% in size
Settings: RealTime-Glo luminescence; series mostly up to 76.8 µM
Summary of the method: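 Viability tracked continuously by luminescence as live cells reduce a prosubstrate for NanoLuc; HEK293 cells preincubated 5 h, compound-treated at 37 C, and read at 0, 8, 16, 24, 32 and 40 h.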

Row | SMILES | Potency
1 | CC(C)n1c(/C=C/[C@@H](O)C[C@@H](O)CC(=O)O)c(-c2ccc(F)cc2)c2ccccc21 | inactive
2 | NC(=O)NNc1ccccc1 | inactive
3 | O=C(c1cc(O)c(O)c(O)c1)c1ccc(O)c(O)c1O | inactive
4 | O=C(Oc1ccccc1)c1ccc(O)cc1 | inactive
5 | CCc1ccccc1O | inactive
6 | Cc1cc(O)cc(C)c1Cl | inactive
7 | CCOC(=O)/C=C\C(=O)OCC | inactive
8 | CC1=C(CC(=O)O)c2cc(F)ccc2/C1=C\c1ccc(S(C)=O)cc1 (centres undefined) | inactive
9 | Nc1cc(-c2ccncc2)c[nH]c1=O | inactive
10 | CCCCCCCCCCC=CC1CC(=O)OC1=O (centres undefined) | inactive
11 | C=CC(=O)OCCCCCCCC(C)C | inactive
12 | CCCCOCCOCCOC(=O)CCCCC(=O)OCCOCCOCCCC | inactive
13 | O=C(O)c1ccc([N+](=O)[O-])cc1 | inactive
14 | CC1(C)CC(N=C=O)CC(C)(CN=C=O)C1 (centres undefined) | inactive
15 | NC(=O)/N=N/C(N)=O | inactive
16 | CNC[C@H](O)[C@@H](O)[C@H](O)[C@H](O)CO | inactive
17 | CC(=O)Nc1ccc(C(=O)O)cc1 | inactive
18 | O=C1O[C@H](CO)[C@@H](O)[C@H](O)[C@H]1O | inactive
19 | C=C(C)C(=O)OCCCCCC | inactive
